# Source: PubChem BioAssay (NCI)
# This is part of a sample that, as a whole, favours compounds with a hit. Of some 83,000 tested, about 20% had one in any assay.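 Percent growth is the endpoint: 0 to 100 indicates growth inhibition (40 means 60% inhibition), 0 means no net growth, and negative values indicate cell death.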 Activity calls are given as the source filed them. The calls were made as follows: active = growth percent below 10; inactive = the rest.
# System: HCT-116 colon
# Assay: NCI-60 one-dose screen, 48 h (100 = growth as untreated, 0 = no growth, -100 = all killed)
# Settings: 10 µM unless noted
row,Compound,growth
1,Cc1nc2cc(Nc3nc(NCCN)nc(Nc4ccc(F)cc4)n3)ccc2n1Cc1ccccc1,60.3% (inactive)
2,Oc1cccc(Nc2nc(-c3ccccn3)cs2)c1,97.1% (inactive)
3,COc1ccc(-c2c3c(N)c4c(nc3nc3c2c(C)nn3-c2ccccc2)CCCC4)cc1,31.8% (inactive)
4,O=C1c2cc(S(=O)(=O)O)ccc2C(=O)c2c1cccc2[N+](=O)[O-],106% (inactive)
5,COc1cc(CNCCN2C(=O)c3ccc4c5c(ccc(c35)C2=O)C(=O)N(CCNCc2cc(OC)c(OC)c(OC)c2)C4=O)cc(OC)c1OC,-99.7% (active)
6,O=C1N/C(=C\c2ccccc2)c2ncccc21,101% (inactive)
7,FC(F)(F)c1cc(CNc2ncc(Br)c(Cl)n2)cc(C(F)(F)F)c1,90.2% (inactive)
8,COc1ccc(OC2=C(C#N)C(=N)N3c4ccccc4Sc4ccccc4C3N2)cc1 (stereo unspecified),103% (inactive)
9,COc1cc(C(=O)N(C(C)C)C2CCCCC2)cc(OC)c1OC,122% (inactive)
10,COc1cc(/C=C/C(=O)C(=Cc2ccc(F)c(F)c2)C(=O)/C=C/c2ccc(O)c(OC)c2)ccc1O,-76.5% (active)
11,O=C(c1ccc2ncc(-c3nc(NC4CC4)ncc3F)n2c1)N1CCOCC1,0.221% (active)
12,O=C(COc1cccc(/C=C2\COc3ccccc3C2=O)c1)c1ccccc1,3.67% (active)
13,COc1ccc(Nc2[nH]n(C3=Nc4ccccc4Sc4ccccc43)c(=O)c2C#N)cc1,30.6% (inactive)
14,O=c1oc2ccccc2cc1-c1csc(N/N=C/c2cc3ccccc3nc2Cl)n1,105% (inactive)
15,COc1cc(-c2nc(Nc3nc4ccccc4[nH]3)nc(N)c2C#N)cc(OC)c1OC,43.3% (inactive)
16,CSc1ccc(OC(C)=O)cc1C,101% (inactive)
17,COCCOC1=C(Cl)C(=O)c2ccccc2C1=O,-13.5% (active)
18,CCN(CC)CCCNc1ccc(C)c2sc3ccccc3c(=O)c12,17.5% (inactive)
19,CC[Si](CC)(CC)OC1[C@@H](O[Si](CC)(CC)CC)[C@@H](CNC(=O)NC)O[C@H]1n1cnc2c(NC(=O)Nc3ccccc3)ncnc21 (stereo partly specified),51.9% (inactive)
20,CCC(C)[C@H]1O[C@]2(CC[C@@H]1C)C[C@@H]1C[C@@H](C/C=C(\C)[C@@H](OC3C[C@H](OC)C(O[C@H]4C[C@H](OC)[C@@H](O)[C@H](C)O4)[C@H](C)O3)[C@@H](C)/C=C/C=C3\CO[C@@H]4[C@H](O)C(C)=C[C@@H](C(=O)O1)[C@]34O)O2 (stereo partly specified),-89.2% (active)

row,Compound,growth
1,COC1(OC)C2(Cl)C=C(c3ccccc3)C1(Cl)C(Cl)=C2Cl (stereo unspecified),79.3% (inactive)
2,CSc1nnc(-c2sc3nnc(-c4ccccc4)c(-c4ccccc4)c3c2O)o1,60.9% (inactive)
3,COc1ccc(OC)c2ncccc12,100% (inactive)
4,O=c1nc(NO)[nH]c(=O)n1Cc1ccccc1,105% (inactive)
5,C(=C\c1ccccc1)/CN1CCN(C(c2ccccc2)c2ccccc2)CC1,95.8% (inactive)
6,Cc1nn2c(-c3nc4ccc(Cl)cc4[nH]3)c(-c3ccc(F)cc3)nc2s1,86.3% (inactive)
7,O=C1/C(=C/c2ccc(F)cc2)CN(Cc2cn(CCNc3ccnc4cc(Cl)ccc34)nn2)C/C1=C\c1ccc(F)cc1,-84.5% (active)
8,CCCN1CCN(c2ccc3nc(-c4ccc5nc(-c6ccc(C(F)(F)F)cc6)[nH]c5c4)[nH]c3c2)CC1,-83.3% (active)
9,Cc1nc2cc(Nc3nc(Nc4ccc(F)cc4)nc(-c4cccs4)n3)ccc2n1Cc1ccccc1,24.2% (inactive)
10,Cc1ccc(N=c2nc3sc4c(C)ccc(C)c4n3c(N)c2C#N)cc1,94.4% (inactive)
11,CCC12CCC3c4ccc(O)cc4CCC3C1CC(O)C2O (stereo unspecified),64.6% (inactive)
12,Clc1ccccc1Nc1ccc2nnc(-c3ccncc3)n2n1,101% (inactive)
13,Cc1ccc2nc(NC(=O)CSC(=S)N3CCN(C)CC3)sc2c1,97.2% (inactive)
14,COc1ccc(Sc2ccc3[nH]c(=O)nc(N)c3c2)cc1,99.9% (inactive)
15,COc1ccc(C2OCC(C)(C)CO2)cc1OC,109% (inactive)
16,CN1CCc2c(c3ccccc3c3ccccc23)C1,16.9% (inactive)
17,CN1CCN(C(=O)OCCOCCOC(=O)N2CCN(C)CC2)CC1,94.8% (inactive)
18,CC1SC(c2ccc(Cl)cc2)N(CCc2cccs2)C1=O (stereo unspecified),-5.82% (active)
19,NS(=O)(=O)c1cc(Br)c2c(c1)S(=O)(=O)NCN2,108% (inactive)
20,O=C1C(OCCOc2ccccc2)=C(OCCOc2ccccc2)C(=O)c2ccccc21,26% (inactive)

# System: HCC-2998 colon
# Assay: as above
# Settings: 10 µM unless noted
row,Compound,growth
1,Cc1nc2cc(Nc3nc(NCCN)nc(Nc4ccc(F)cc4)n3)ccc2n1Cc1ccccc1,70.6% (inactive)
2,COc1ccc(-c2c3c(N)c4c(nc3nc3c2c(C)nn3-c2ccccc2)CCCC4)cc1,100% (inactive)
3,O=C1c2cc(S(=O)(=O)O)ccc2C(=O)c2c1cccc2[N+](=O)[O-],110% (inactive)
4,COc1cc(CNCCN2C(=O)c3ccc4c5c(ccc(c35)C2=O)C(=O)N(CCNCc2cc(OC)c(OC)c(OC)c2)C4=O)cc(OC)c1OC,-100% (active)
5,O=C1N/C(=C\c2ccccc2)c2ncccc21,109% (inactive)
6,FC(F)(F)c1cc(CNc2ncc(Br)c(Cl)n2)cc(C(F)(F)F)c1,102% (inactive)
7,COc1ccc(OC2=C(C#N)C(=N)N3c4ccccc4Sc4ccccc4C3N2)cc1 (stereo unspecified),95.2% (inactive)
8,COc1cc(/C=C/C(=O)C(=Cc2ccc(F)c(F)c2)C(=O)/C=C/c2ccc(O)c(OC)c2)ccc1O,-71.9% (active)
9,O=C(c1ccc2ncc(-c3nc(NC4CC4)ncc3F)n2c1)N1CCOCC1,71.3% (inactive)
10,COc1ccc(Nc2[nH]n(C3=Nc4ccccc4Sc4ccccc43)c(=O)c2C#N)cc1,40.8% (inactive)
11,O=c1oc2ccccc2cc1-c1csc(N/N=C/c2cc3ccccc3nc2Cl)n1,102% (inactive)
12,COc1cc(-c2nc(Nc3nc4ccccc4[nH]3)nc(N)c2C#N)cc(OC)c1OC,81.2% (inactive)
13,CSc1ccc(OC(C)=O)cc1C,102% (inactive)
14,CCN(CC)CCCNc1ccc(C)c2sc3ccccc3c(=O)c12,-49.2% (active)
15,CC[Si](CC)(CC)OC1[C@@H](O[Si](CC)(CC)CC)[C@@H](CNC(=O)NC)O[C@H]1n1cnc2c(NC(=O)Nc3ccccc3)ncnc21 (stereo partly specified),96.5% (inactive)
16,CCC(C)[C@H]1O[C@]2(CC[C@@H]1C)C[C@@H]1C[C@@H](C/C=C(\C)[C@@H](OC3C[C@H](OC)C(O[C@H]4C[C@H](OC)[C@@H](O)[C@H](C)O4)[C@H](C)O3)[C@@H](C)/C=C/C=C3\CO[C@@H]4[C@H](O)C(C)=C[C@@H](C(=O)O1)[C@]34O)O2 (stereo partly specified),-82.3% (active)

row,Compound,growth
1,COC1(OC)C2(Cl)C=C(c3ccccc3)C1(Cl)C(Cl)=C2Cl (stereo unspecified),99.8% (inactive)
2,COc1ccc(OC)c2ncccc12,103% (inactive)
3,O=c1nc(NO)[nH]c(=O)n1Cc1ccccc1,106% (inactive)
4,C(=C\c1ccccc1)/CN1CCN(C(c2ccccc2)c2ccccc2)CC1,100% (inactive)
5,Cc1nn2c(-c3nc4ccc(Cl)cc4[nH]3)c(-c3ccc(F)cc3)nc2s1,99.2% (inactive)
6,O=C1/C(=C/c2ccc(F)cc2)CN(Cc2cn(CCNc3ccnc4cc(Cl)ccc34)nn2)C/C1=C\c1ccc(F)cc1,-92.1% (active)
7,CCCN1CCN(c2ccc3nc(-c4ccc5nc(-c6ccc(C(F)(F)F)cc6)[nH]c5c4)[nH]c3c2)CC1,-89.8% (active)
8,Cc1nc2cc(Nc3nc(Nc4ccc(F)cc4)nc(-c4cccs4)n3)ccc2n1Cc1ccccc1,72.1% (inactive)
9,Cc1ccc(N=c2nc3sc4c(C)ccc(C)c4n3c(N)c2C#N)cc1,110% (inactive)
10,CCC12CCC3c4ccc(O)cc4CCC3C1CC(O)C2O (stereo unspecified),75.9% (inactive)
11,Clc1ccccc1Nc1ccc2nnc(-c3ccncc3)n2n1,118% (inactive)
12,COc1ccc(C2OCC(C)(C)CO2)cc1OC,102% (inactive)
13,CN1CCc2c(c3ccccc3c3ccccc23)C1,70% (inactive)
14,CN1CCN(C(=O)OCCOCCOC(=O)N2CCN(C)CC2)CC1,98.4% (inactive)
15,CC1SC(c2ccc(Cl)cc2)N(CCc2cccs2)C1=O (stereo unspecified),-1.78% (active)
